Inconclusive results are not listed. Where a call stands in place of a potency, no number is given. Calls of active or inactive are those of the source. Calls come from the whole dose curve; as a rule, active = well fitted curve in the direction sought with a large enough effect in the repeat runs; inconclusive = weak or mixed curves; inactive = no such curve, though single readings can be large; an effect the other way counts as inactive or inconclusive.

For 38 molecules, Potency results are on record in PubChem BioAssay (Tox21).

A short description of the first assay: qHTS assay to identify small molecule agonists of the RXR signaling pathway - cell viability counter screen (AID 1159529).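 Note: HEK 293T cells carrying an RXR-alpha UAS beta-lactamase reporter; nearly all actives have a fitted effect of over 50% in size.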 Conditions: RXR-alpha-bla HEK293T viability, CellTiter-Glo, 16 h; series mostly up to 76.8 µM. The method, boiled down: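 HEK 293T RXRa-bla cells, 2% CS-FBS; 5 h settle; cpd 16 h 37 C, 5% CO2; CellTiter-Glo 30 min RT, luminescence. Tetraoctyl ammonium bromide as positive control.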
With `Cc1ccc([N+](=O)[O-])cc1N`, the Potency result was “inactive”. Still for that read-out and setting: in the case of `C[n+]1ccn(CCO)c1` it was “inactive”; in that of `OCC(CO)(CO)CO`, “inactive”.

With `O=C(c1ccccc1)c1ccc(O)c(O)c1O`, the Potency result is “inactive”. Still for that read-out and setting: in the case of `C=C(CC(=O)O)C(=O)O` it was “inactive”; in that of `CC(=O)OC[C@H]1O[C@@](COC(C)=O)(O[C@H]2O[C@H](COC(C)=O)[C@@H](OC(C)=O)[C@H](OC(C)=O)[C@H]2OC(C)=O)[C@@H](OC(C)=O)[C@@H]1OC(C)=O`, “inactive”. The same measure, in the same setting: in the case of `Cc1ccncc1` it was “inactive”; in that of `COc1ccc([C@@H]2CC(=O)c3c(O)cc(O[C@@H]4O[C@H](CO[C@@H]5O[C@@H](C)[C@H](O)[C@@H](O)[C@H]5O)[C@@H](O)[C@H](O)[C@H]4O)cc3O2)cc1OC`, “inactive”.

Another assay can be described thus: qHTS assay to identify small molecule antagonists of the retinoid acid receptor (RAR) signaling pathway - cell viability counter screen (AID 1159551). Note: nearly all actives have a fitted effect of over 35% in size. Conditions: C3RL4 cells viability, ATP luminescence (CellTiter-Glo), 6 h; series mostly up to 92.4 µM. The method, boiled down: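 Viability of C3RL4 cells is quantified from ATP by luminescence after 6 h treatment at 37 C with compounds and 1 uM retinol.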
Take `CS(=O)(=O)c1ccc(Cl)cc1`: the Potency result is “inactive”. Still for that read-out and setting: in the case of `CCCCCCCCC(=O)O` it was “inactive”.

With `Nc1cccc(C(F)(F)F)c1`, the Potency result is “inactive”. For `C=CC(=O)NCOCCCC`, the Potency result was “inactive”. On the same count and under the same terms, in the case of `CCOC(=O)c1ccc(O)cc1` it was “inactive”; in that of `Nc1cccc(N)n1`, “inactive”. The same measure, in the same setting: as for `OC[C@H]1O[C@@H](Oc2ccc(O)cc2)[C@H](O)[C@@H](O)[C@@H]1O`, the entry is “inactive”; as for `Cc1cc(C)c(O)c(C)c1`, “inactive”. Still for that read-out and setting: in the case of `O=Cc1ccc(CO)o1` it was “inactive”; in that of `CCCCCCCCCCCC(=O)N(C)CC(=O)O`, “inactive”; in that of `CCCCC(CC)COC(=O)c1ccc(C(=O)OCC(CC)CCCC)cc1` (stereo unspecified), “inactive”. For `CCCCC(=O)O`, the Potency entry is “inactive”. The same measure, in the same setting: in the case of `COCN(COC)c1nc(N(COC)COC)nc(N(COC)COC)n1` it was “inactive”.

Take `NCCNCCNCCN`: the Potency entry was “inactive”. For `CC(=O)OC/C=C(\C)CCC=C(C)C`, the Potency result was “inactive”. The same measure, in the same setting: in the case of `Cc1cccc(C)c1[N+](=O)[O-]` it was “inactive”; in that of `N#CCC(=O)O`, “inactive”; in that of `CC1=CC(=O)CC(C)(C)C1`, “inactive”. On to `CCCCCCC(=O)O`, for which the Potency entry was “inactive”. Still for that read-out and setting: as for `CCCOC(=O)NCCCN(C)C`, the entry is “inactive”; as for `CN1CCCC1=O`, “inactive”; as for `CC(C=O)Cc1ccc(C(C)(C)C)cc1` (stereo unspecified), “inactive”.

For `OCC(O)CS` (stereo unspecified), the Potency result is “inactive”.

Regarding `O=C1OC(=O)c2c(Cl)c(Cl)c(Cl)c(Cl)c21`, the Potency entry is “inactive”. Same read-out and setting: in the case of `CCOC(=O)CC(=O)OCC` it was “inactive”. Still for that read-out and setting: as for `Cc1cc(C)cc(O)c1`, the entry is “inactive”; as for `COC(=O)/C=C\C(=O)OC`, “inactive”. Same read-out and setting: as for `OCCOCCOCCOCCOCCO`, the entry is “inactive”; as for `O=C(Cl)c1ccc(C(=O)Cl)cc1`, “inactive”.

`C[Si](C)(C)N[Si](C)(C)C`: the Potency entry was “inactive”. Still for that read-out and setting: in the case of `Cc1ccc([N+](=O)[O-])cc1N` it was “inactive”; in that of `C[n+]1ccn(CCO)c1`, “inactive”. The same measure, in the same setting: in the case of `OCC(CO)(CO)CO` it was “inactive”; in that of `O=C(c1ccccc1)c1ccc(O)c(O)c1O`, “inactive”; in that of `C=C(CC(=O)O)C(=O)O`, “inactive”. On the same count and under the same terms, as for `CC(=O)OC[C@H]1O[C@@](COC(C)=O)(O[C@H]2O[C@H](COC(C)=O)[C@@H](OC(C)=O)[C@H](OC(C)=O)[C@H]2OC(C)=O)[C@@H](OC(C)=O)[C@@H]1OC(C)=O`, the entry is “inactive”; as for `Cc1ccncc1`, “inactive”.

Consider `COc1ccc([C@@H]2CC(=O)c3c(O)cc(O[C@@H]4O[C@H](CO[C@@H]5O[C@@H](C)[C@H](O)[C@@H](O)[C@H]5O)[C@@H](O)[C@H](O)[C@H]4O)cc3O2)cc1OC`, for which the Potency result was “inactive”.
